We go through 10 molecules from PubChem BioAssay (NCI).

Among the test systems are NCI-H23 lung; NCI-H226 lung; NCI-H322M lung; HOP-62 NSCLC; NCI-H460 lung; NCI-H522 lung; A549/ATCC NSCLC; 786-0 renal; COLO 205 colon; DU-145 prostate; K-562 leukemia; MALME-3M melanoma; MDA-MB-231 breast; RXF 393 renal; SF-268 CNS; SF-295 CNS; SF-539 CNS; UACC-257 melanoma; M14 melanoma.
What all share (test): NCI-60 one-dose screen, 48 h (100 = growth as untreated, 0 = no growth, -100 = all killed)
Settings in all cases: 10 µM unless noted

The panel holds about 83,000 compounds, 20% with a hit somewhere; the sample as a whole holds those more often.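 Values shown are percent growth following 48 h exposure of cells in 96-well plates to a single concentration of compound; below 10 was considered active.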 Values without a mark were called inactive. Active and inactive are the calls of the source.

Take `COc1ccc2nc3ccccc3c(NCc3ccc(C)cc3)c2c1`: the growth in the test on NCI-H23 lung is 28.3%; in the test with NCI-H226 lung it was 42.1%; in the test on NCI-H322M lung it was 30.3%; in the test with HOP-62 NSCLC it was 39%; with NCI-H460 lung it was 10%; in the test with NCI-H522 lung, 26.4%. The growth in the test on A549/ATCC NSCLC was 19.3%; in the test with 786-0 renal, 15.8%; with COLO 205 colon, -40.6% (active); in the test with DU-145 prostate it was 21.6%; with K-562 leukemia, 2.71% (active); in the test with MALME-3M melanoma, 22.1%. For the same molecule, the growth in the test with MDA-MB-231 breast is 33.6%; in the test with RXF 393 renal it was 6.17% (active); with SF-268 CNS, 48.4%; with SF-295 CNS, 23.6%; in the test with SF-539 CNS, 10.7%; in the test on UACC-257 melanoma, -7.97% (active). For the same molecule, the growth with M14 melanoma was 28.7%.
In the case of `O=C(NCCN1CCCCC1)n1cc(-c2ccncc2)c(-c2ccc(Cl)c(O)c2)n1`, the growth with NCI-H23 lung was 83.4%; in the test on NCI-H226 lung it was 102%; in the test with NCI-H322M lung, 119%; with HOP-62 NSCLC, 79%; in the test on NCI-H460 lung it was 91.5%; in the test with NCI-H522 lung, 84.9%. Besides, the growth was 98.4% in the test on A549/ATCC NSCLC; 85.9% with 786-0 renal; 87% with COLO 205 colon; 105% with DU-145 prostate; 89.5% in the test on K-562 leukemia; -1.57% (active) with MALME-3M melanoma. In addition, the growth in the test with MDA-MB-231 breast is 74.5%; in the test on RXF 393 renal, 68%; in the test on SF-268 CNS, 89.8%; in the test with SF-295 CNS, 120%; in the test on SF-539 CNS, 91.3%; in the test on UACC-257 melanoma it was 58.9%. Besides, the growth with M14 melanoma is 27.5%.
Consider `CCN(CC)CCNC(=O)n1cc(-c2ccncc2)c(-c2ccc(Cl)c(OC)c2)n1`, for which the growth in the test on NCI-H23 lung is 98%; in the test with NCI-H226 lung, 61.5%; in the test with NCI-H322M lung, 118%; in the test with HOP-62 NSCLC, 66.8%; in the test with NCI-H460 lung, 104%; in the test with NCI-H522 lung it was 81.9%. The growth is 77.5% with A549/ATCC NSCLC; 72% with 786-0 renal; 70.1% in the test on COLO 205 colon; 97.8% with DU-145 prostate; 85.9% in the test on K-562 leukemia; 114% with MALME-3M melanoma. For the same molecule, the growth in the test on MDA-MB-231 breast was 79.5%; with RXF 393 renal, 85.3%; in the test on SF-268 CNS, 67.9%; in the test on SF-295 CNS, 97.7%; in the test on SF-539 CNS it was 75%; in the test on UACC-257 melanoma it was 93.1%. Moreover, the growth with M14 melanoma was 78.6%.
Consider `CCNCCCn1c2c(c3ccc(Cl)cc3c1=O)C(=O)c1cc(OC)cnc1-2`, for which the growth was 28.8% with NCI-H23 lung; -6.31% (active) in the test with NCI-H226 lung; 45% with NCI-H322M lung; -18.8% (active) in the test with HOP-62 NSCLC; -69.9% (active) in the test on NCI-H460 lung; -10.2% (active) in the test with NCI-H522 lung. Besides, the growth was 25.7% with A549/ATCC NSCLC; -95.4% (active) in the test on 786-0 renal; 8.78% (active) with COLO 205 colon; -97.4% (active) in the test on DU-145 prostate; -84.2% (active) in the test on K-562 leukemia; 74.2% with MALME-3M melanoma. In addition, the growth was -72.6% (active) in the test on MDA-MB-231 breast; 8.86% (active) with RXF 393 renal; -66% (active) with SF-268 CNS; 15.5% in the test with SF-295 CNS; 12% in the test on SF-539 CNS; 65.9% in the test on UACC-257 melanoma. For the same molecule, in the test with M14 melanoma, the growth was 40%.
As to `CN(C)c1ccc(C2(Cl)c3ccccc3N(C)c3ccccc32)cc1`, the growth was 44.2% in the test with NCI-H23 lung; 69.1% with NCI-H226 lung; 75.9% with NCI-H322M lung; 29.9% in the test with HOP-62 NSCLC; 36.9% with NCI-H460 lung; 19% with NCI-H522 lung. The growth was 60% with A549/ATCC NSCLC; 62.1% in the test with 786-0 renal; 43.1% in the test with COLO 205 colon; 50.5% with DU-145 prostate; 51% in the test on K-562 leukemia; 48.5% in the test on MALME-3M melanoma. Moreover, the growth was 69.1% in the test with MDA-MB-231 breast; 74% in the test with RXF 393 renal; 18.2% in the test with SF-268 CNS; 66.3% in the test on SF-295 CNS; 86.9% in the test on SF-539 CNS; 54.4% in the test with UACC-257 melanoma. The growth in the test on M14 melanoma is 53.4%.
On to `CCOC(=O)C1=C(C(=O)OCC)N(c2cc(OC)c(OC)c(OC)c2)C(N)=C(C#N)C1c1cc(=O)[nH]c2ccccc12` (configuration not stated), for which the growth in the test with NCI-H23 lung is 104%; with NCI-H226 lung, 96.7%; with NCI-H322M lung, 97.3%; in the test on HOP-62 NSCLC, 92.4%; in the test on NCI-H460 lung, 105%; with NCI-H522 lung it was 90.2%. In addition, the growth in the test on A549/ATCC NSCLC was 105%; in the test on 786-0 renal it was 101%; in the test on COLO 205 colon, 111%; with DU-145 prostate, 104%; with MALME-3M melanoma, 104%; with MDA-MB-231 breast it was 87.8%. In addition, the growth was 99.5% with RXF 393 renal; 91.1% in the test on SF-268 CNS; 94.3% with SF-295 CNS; 87.7% in the test on SF-539 CNS; 101% with UACC-257 melanoma.
As to `COc1nccc2c(Sc3ccccc3)nc(N)nc12`, the growth in the test with NCI-H23 lung is 98.8%; in the test on NCI-H226 lung it was 103%; in the test on NCI-H322M lung it was 110%; in the test on HOP-62 NSCLC it was 113%; with NCI-H460 lung, 109%; in the test on NCI-H522 lung, 88.1%. The growth in the test on A549/ATCC NSCLC is 104%; in the test on 786-0 renal it was 88.9%; in the test with COLO 205 colon, 117%; in the test on DU-145 prostate, 104%; in the test with K-562 leukemia, 93%; in the test on MALME-3M melanoma, 137%. Further, the growth in the test with MDA-MB-231 breast is 100%; in the test with RXF 393 renal it was 117%; with SF-268 CNS it was 105%; with SF-295 CNS, 103%; with SF-539 CNS it was 119%; in the test with UACC-257 melanoma it was 111%. Besides, in the test with M14 melanoma, the growth was 118%.
For the molecule `N/C(=N\OC(=O)c1ccccc1)C(Cc1ccccc1)C(=O)NOC(=O)c1ccccc1` (configuration not stated), the growth in the test with NCI-H23 lung is 46.6%; in the test with NCI-H226 lung, 95.1%; in the test with NCI-H322M lung, 89%; in the test with HOP-62 NSCLC, 1.55% (active); with NCI-H460 lung it was 5.54% (active); in the test on NCI-H522 lung, -53.7% (active). The growth is -60.3% (active) with A549/ATCC NSCLC; 48.7% with 786-0 renal; 69.3% in the test on COLO 205 colon; 16.2% with DU-145 prostate; -6.89% (active) in the test with K-562 leukemia; 59.2% with MALME-3M melanoma. For the same molecule, the growth in the test with MDA-MB-231 breast is 70.7%; in the test with RXF 393 renal, 53.4%; in the test on SF-268 CNS, 1.91% (active); in the test with SF-295 CNS, -14.7% (active); in the test on SF-539 CNS, 13.6%; in the test on UACC-257 melanoma, 88.8%. For the same molecule, the growth with M14 melanoma is 48.3%.
As to `CC(C)(C)c1nn(-c2ccccc2)c2c1C(=O)CSC(c1ccc3c(c1)OCO3)N2` (configuration not stated), the growth was 99.8% in the test on NCI-H23 lung; 104% in the test on NCI-H226 lung; 88.8% in the test with NCI-H322M lung; 88.6% with HOP-62 NSCLC; 106% in the test with NCI-H460 lung; 89.7% in the test with NCI-H522 lung. The growth in the test with A549/ATCC NSCLC is 112%; in the test with 786-0 renal, 88.7%; in the test with COLO 205 colon, 113%; with DU-145 prostate, 104%; with MALME-3M melanoma, 92%; in the test on MDA-MB-231 breast it was 98.6%. The growth was 114% in the test on RXF 393 renal; 92.5% in the test with SF-268 CNS; 91.4% with SF-295 CNS; 101% with SF-539 CNS; 130% in the test on UACC-257 melanoma; 91.3% with M14 melanoma.
Consider `CCOC(=O)C1OC2(CCCC2)OC1C(=O)OCC` (configuration not stated), for which the growth was 103% with NCI-H23 lung; 97.1% in the test with NCI-H226 lung; 94.3% with NCI-H322M lung; 103% with HOP-62 NSCLC; 116% in the test with NCI-H460 lung; 90.5% with NCI-H522 lung. The growth was 102% in the test on A549/ATCC NSCLC; 100% in the test on 786-0 renal; 111% in the test with COLO 205 colon; 125% in the test with DU-145 prostate; 112% in the test with K-562 leukemia; 107% with MALME-3M melanoma. In addition, the growth in the test with MDA-MB-231 breast was 95.7%; in the test with RXF 393 renal, 104%; in the test on SF-268 CNS it was 114%; in the test on SF-295 CNS it was 126%; with SF-539 CNS, 114%; with UACC-257 melanoma, 97.7%. The growth with M14 melanoma is 105%.
